Results on 10 molecules are retold here after PubChem BioAssay (EPA / NIEHS).

Each structure is given as a SMILES string. Where “and” joins values, the source holds several entries; their conditions need not be identical. Identical values can stand only once. Results filed as inconclusive are left out. Calls of active or inactive are those of the source. Rule for the calls, unless noted: active = hit-call score of the fitted dose curve at least 0.9, where 1 is the maximum; inactive = score below 0.9.

Assay [1] is described as follows: IUF_NPC1b_proliferation_BrdU_72hr: Leibniz Research Institute for Environmental Medicine (IUF) 72-hour Neural Progenitor Cell Bromodeoxyuridine (BrdU) Proliferation Assay (NPC1b) (AID 2284207). Put shortly:
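Neural progenitor spheres of human fetal origin are treated for three days; BrdU added for the last 16 h is quantified by luminescence ELISA, with DMSO as baseline and EGF/FGF omission as positive control.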

A short description of assay [2]: IUF_NPC1a_proliferation_area_72hr: Leibniz Research Institute for Environmental Medicine (IUF) 72-hour Neural Progenitor Cell Proliferation Area Assay (NPC1a) (AID 2284208). The procedure, abridged:
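Proliferation read as increase in sphere area by phase-contrast imaging over 72 h continuous compound exposure (no renewal) of hNPC spheres grown with EGF/FGF at 37C, 5% CO2. Growth-factor withdrawal served as positive control; DMSO as baseline.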

Assay [3] in a line: IUF_NPC1_viability_72hr: Viability Assessment at 72 hours in the Leibniz Research Institute for Environmental Medicine (IUF) Neural Progenitor Cell Proliferation Assay (NPC1) (AID 2284209). Put shortly: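 Spheres of primary human neural progenitors were plated singly in proliferation medium and treated for 72 h. Mitochondrial reduction of resazurin was then measured by fluorescence and analysed against DMSO controls.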

Assay [4] in a line: CCTE_Mundy_HCI_Cortical_Synap_Neur_Matur_NeuriteSpotCountPerNeuriteLength: CCTE's Synaptogenesis and Neurite Maturation Assay in rat cortical cells for Neurite Spot Count per Neurite Length, Mundy Lab (AID 2284210). The procedure, abridged:
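Neurite-associated synapse density (synaptophysin puncta per unit neurite length) is measured by fluorescence high-content imaging in rat cortical cultures treated from DIV 7 and fixed at DIV 12, with DMSO as negative control.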

Assay [5] is described as follows: CCTE_Mundy_HCI_Cortical_Synap_Neur_Matur_BPCount: CCTE's Synaptogenesis and Neurite Maturation Assay in rat cortical cells for Branch Point Count, Mundy Lab (AID 2284211). Put shortly:
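HCI read-out of branch points from MAP2/synaptophysin/Hoechst immunofluorescence; rat cortical cultures, AraC DIV 5, dosing DIV 7, fixed DIV 12; fit in positive direction vs DMSO baseline.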

Assay [6] in a line: CCTE_Mundy_HCI_Cortical_NOG_NeuriteCount: CCTE's Neurite Outgrowth Assay in rat cortical cells for Neurite Count, Mundy Lab (AID 2284212).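 Note: cells fixed about two days after chemical exposure began.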 The procedure, abridged:
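Rat cortical primary cells; compound added 2 h post-plating, 1/10 dilution of working solution. Anti-betaIII-tubulin/AF488 ICC; ArrayScan neurite count vs DMSO.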

The nature of assay [7]: CCTE_Mundy_HCI_Cortical_Synap_Neur_Matur_NeuriteLength: CCTE's Synaptogenesis and Neurite Maturation Assay in rat cortical cells for Neurite Length, Mundy Lab (AID 2284214). The procedure, abridged:
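Cultures of rat primary cortical cells received chemical at DIV 7 and were fixed at DIV 12, after glial arrest with AraC at DIV 5. Neurite length was measured by automated imaging of MAP2 immunofluorescence.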

Assay [8] in a line: CCTE_Mundy_HCI_Cortical_Synap_Neur_Matur_NeuriteSpotCountPerNeuron: CCTE's Synaptogenesis and Neurite Maturation Assay in rat cortical cells for Neurite Spot Count per Neuron Count, Mundy Lab (AID 2284215). Put shortly:
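High-content imaging counts synaptophysin puncta along MAP2-labelled neurites per neuron after chemical exposure of rat cortical cells from DIV 7 to termination at DIV 12 (AraC added DIV 5). Loss of signal relative to DMSO.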

Assay [9] in a line: CCTE_Mundy_HCI_Cortical_Synap_Neur_Matur_SynapseCount: CCTE's Synaptogenesis and Neurite Maturation Assay in rat cortical cells for Synapse Count, Mundy Lab (AID 2284218). The procedure, abridged:
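Cells were plated, allowed 2 hr to attach, treated with AraC at DIV 5, then exposed to chemicals from DIV 7 until DIV 12. After fixation and MAP2/synaptophysin immunolabelling, synapses per neuron were quantified by automated imaging against DMSO.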

Assay [10] is described as follows: CCTE_Mundy_HCI_hN2_NOG_NeuriteCount: CCTE's Neurite Outgrowth Assay in human hN2 cells for Neurite Count, Mundy Lab (AID 2284219; active = hit-call score of the fitted dose curve at least 0.9, where 1 is the maximum). The procedure, abridged: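 In this morphology assay, hNP1-derived neurons received test chemical 2 h post-plating and were fixed two days later in warm paraformaldehyde/sucrose containing Hoechst 33342. Neurites, labelled by rabbit anti-βIII-tubulin (1:800) and Alexa Fluor-488 (1:500), were counted automatically.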

The nature of assay [11]: CCTE_Mundy_HCI_hN2_NOG_NeuriteLength: CCTE's Neurite Outgrowth Assay in human hN2 cells for Neurite Length, Mundy Lab (AID 2284220; active = hit-call score of the fitted dose curve at least 0.9, where 1 is the maximum). Put shortly:
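Using βIII-tubulin immunofluorescence and Hoechst nuclear counterstain, this component quantifies neurite length in hNP1-derived neurons.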

A short description of assay [12]: CCTE_Mundy_HCI_hN2_NOG_NeuronCount: CCTE's Neurite Outgrowth Assay in human hN2 cells for Neuron Count, Mundy Lab (AID 2284221; active = hit-call score of the fitted dose curve at least 0.9, where 1 is the maximum). The procedure, abridged:
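Read-out is the number of betaIII-tubulin-positive neurons imaged by automated high-content analysis, with DMSO as negative control.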

The nature of assay [13]: CCTE_Mundy_HCI_Cortical_Synap_Neur_Matur_NeuriteCount: CCTE's Synaptogenesis and Neurite Maturation Assay in rat cortical cells for Neurite Count, Mundy Lab (AID 2284222).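 Note: exposure from day 7 to day 12 in vitro with readout at day 12.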 The procedure, abridged: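 In this multiplexed morphology readout, rat primary cortical neurons are fixed at DIV 12 following dosing at DIV 7 and stained for MAP2, synaptophysin and nuclei. High-content image analysis yields neurite count.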

Assay [14] in a line: CCTE_Mundy_HCI_Cortical_Synap_Neur_Matur_CellBodySpotCount: CCTE's Synaptogenesis and Neurite Maturation Assay in rat cortical cells for Cell Body Spot Count, Mundy Lab (AID 2284223). The procedure, abridged:
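High-content imaging counts synaptophysin puncta on neuronal cell bodies per neuron after MAP2/synaptophysin immunostaining. Rat primary cortical cells, glia arrested with AraC at DIV 5, were exposed DIV 7–12; signal decrease measured against DMSO.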

Assay [15] in a line: CCTE_Mundy_HCI_hNP1_Pro_ResponderAvgInten: CCTE's Proliferation Assay in human neuroprogenitor cells, Mundy Lab (AID 2284224; active = hit-call score of the fitted dose curve at least 0.9, where 1 is the maximum;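 note: human neural progenitor cells hNP1 derived from WA09 embryonic stem cells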). The procedure, abridged:
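Human neuroprogenitors (hNP1, WA09 lineage) receive test chemical after 40 to 44 hours of attachment. A four-hour BrdU pulse begins twenty hours later, followed by fixation and high content imaging; signal is referenced to DMSO controls.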

Assay [16] can be described thus: TAMU_PeakParms_SingleDonor1434_Chronotropy: Texas A&M University (TAMU) 1.5-hr Human Induced Pluripotent Stem Cell (iPSC)-derived Cardiomyocytes Calcium (Ca+2) Flux Assay for Cardiotoxicity: Chronotropy (changes in peak frequency) (AID 2284217). Conditions: actives raise or lower the signal. Put shortly:
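Using fluorescent Ca2+ flux, average beats per second are measured in human iPSC-derived cardiomyocytes treated 90 min (0.5% DMSO vehicle, 0.2–100 uM). Non-beating data points are removed; activity is modeled in both directions relative to DMSO controls.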

The nature of assay [17]: BSK_BT_PBMCCytotoxicity: PBMC Cytotoxicity Assessment in the BioMAP Diversity Plus: BT Assay (AID 2284225).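 Note: PBMC viability measured by Alamar Blue dye reduction fluorescence.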 Conditions: primary human B cells with PBMC. Put shortly:
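Viability by Alamar Blue reduction (6 h, ex/em 546/580 nm) after 90 h culture of SEB/TSST-1-activated PBMC (20 ng/mL each) given compound 1 h before activation. DMSO served as baseline for curve fitting.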

Read-out in assay [18]: Secreted IgG (sIgG), gene 3500
Briefly: BSK_BT_sIgG: BioMAP Diversity Plus: BT Assay for Secreted IgG (sIgG) Biomarker Activity (AID 2284226). Particulars: primary human B cells with PBMC. Put shortly: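 Cells (B cells with peripheral blood mononuclear cells) are dosed, cultured 24 h, then supernatant IgG is measured by ELISA. DMSO serves as negative control; curves are fitted for signal increase.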

A short description of assay [19]: UKN2_HCS_IMR90_neural_migration: University of Konstanz (UKN) Leist Lab Neural Crest Cell Migration Assay in human induced IMR90 Pluripotent Stem Cells (UKN2) (AID 2284204). Particulars: actives raise or lower the signal. The procedure, abridged: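 Using a 96-well stopper format with PLO/laminin/fibronectin coating, neural crest cells from iPSC migrate in cytokine-supplemented N2-S medium; after 24 h, chemicals are applied for a further 24 h, then cells are imaged after dye staining.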

For `OCCOCCO`, the molecule was classed as inactive in assay [1], in [2], in [3], in assay [4], in assay [5] and in assay [6]. Further, the call in [7], in [8], in assay [9], in assay [10], in [11] and in assay [12] was inactive. For the same molecule, the call in [13], in assay [14] and in assay [15] was inactive.

Turning to `CCCCCCCCn1sccc1=O`, in assay [16], the result was inactive.

As usually defined, the AC50 is the concentration at which the activity in the assay is half-maximal. As for `[O-][Cl+]O`, the half-maximal activity concentration (AC50) in assay [1] was 2.18 µM (active). Further, the molecule was called inactive in [2], in assay [3], in assay [4], in assay [5], in assay [6] and in assay [7]. The outcome in [8], in assay [9], in assay [13] and in assay [14] was inactive.

On to `CN(C)[C@@H]1C(=O)C(C(N)=O)=C(O)[C@@]2(O)C(=O)C3=C(O)c4c(O)cccc4[C@@](C)(O)[C@H]3C[C@@H]12`, for which the molecule was classed as inactive in [4], in assay [6], in [7], in assay [8], in assay [9] and in assay [13]. Also, the call in assay [14] was inactive. For the same molecule, the concentration at half-maximal activity (AC50) in assay [5] was 0.474 µM (active).

Regarding `CCNS(=O)(=O)C(F)(F)C(F)(F)C(F)(F)C(F)(F)C(F)(F)C(F)(F)C(F)(F)C(F)(F)F`, the outcome in assay [17] was inactive. Also, the AC50 in [18] is 22.5 µM (active) and 30 µM (active).

As to `CNC(=O)Oc1cccc2c1OC(C)(C)C2`, the result in assay [19], in assay [1], in [2], in assay [3], in [4] and in [5] was inactive. Besides, the molecule was classed as inactive in assay [6], in assay [7], in assay [8], in assay [9], in assay [13] and in [14].

`CCCCOC(=O)c1ccccc1C(=O)OCc1ccccc1`: the call in assay [19], in assay [2], in [3], in assay [4], in [6] and in assay [7] was inactive. The call in assay [8], in [9], in assay [13], in assay [14] and in assay [15] was inactive. For the same molecule, the AC50 in assay [1] is 82 µM (active); in assay [5], 10 µM (active).

Turning to `Clc1ccc(C(c2ccc(Cl)cc2)C(Cl)(Cl)Cl)cc1`, the result in assay [16] was inactive.

As for `C1=Cc2cccc3cccc1c23`, the half-maximal activity concentration (AC50) in assay [16] was 50 µM (active).

Regarding `Nc1cc(Cl)cc(C(=O)O)c1Cl`, the molecule was classed as inactive in assay [4], in assay [5], in [6], in assay [7], in assay [8] and in assay [9]. The molecule was called inactive in assay [10], in [11], in [12], in [13] and in assay [14].
